Source: PubChem BioAssay AID1159580 (chemical genetic matrix, 2015)
The campaign covered roughly 5,500 compounds. About 2,000 (36%) were called active. Another 18% or so got no clear call; they are omitted. The list shows a part of the results. A number with no mark means an inactive call. Cut-off read from the data, not from the text of the source: active = normalized growth mostly below about 0.91 (no sharp cut-off); inconclusive = no clear call, values can overlap the other calls; inactive = mostly above about 0.92.

Experiment: chemical genetic growth profiling, strain panel (AID 1159580);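 note: tested at 20 µM; growth read once vehicle control cultures reached saturation at 30 °C; 1 = growth at the plate median or of vehicle wells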
Conditions: growth OD

Structure (SMILES): O=c1c(-c2cc(O)c(O)c(O)c2)coc2cc(O)c(O)c(O)c12
- normalized growth (S. cerevisiae deletion strains, locus YJL187C, strain SWE1, stronger effect = lower value): 0.975
- normalized growth (S. cerevisiae deletion strains, locus YJR043C, strain POL32, stronger effect = lower value): 0.752 (active)
- normalized growth (S. cerevisiae deletion strains, locus YJR075W, strain HOC1, stronger effect = lower value): 0.929
- normalized growth (S. cerevisiae deletion strains, locus YKL009W, strain mrt4, stronger effect = lower value): 1.07
- normalized growth (S. cerevisiae deletion strains, locus YKL068W, stronger effect = lower value): 1.01
- normalized growth (S. cerevisiae deletion strains, locus YKL085W, strain MDH1 (second series), stronger effect = lower value): 1.02
- normalized growth (S. cerevisiae deletion strains, locus YKL085W, strain MDH1, stronger effect = lower value): 1.02
- normalized growth (S. cerevisiae deletion strains, locus YKL160W, strain elf1, stronger effect = lower value): 0.952
- normalized growth (S. cerevisiae deletion strains, locus YKL190W, strain CNB1, stronger effect = lower value): 0.86 (active)
- normalized growth (S. cerevisiae deletion strains, locus YKR001C, strain vps1, stronger effect = lower value): 0.987
- normalized growth (S. cerevisiae deletion strains, locus YKR026C, strain gcn3, stronger effect = lower value): 0.995
- normalized growth (S. cerevisiae deletion strains, locus YKR091W, strain srl3, stronger effect = lower value): 1.02
- normalized growth (S. cerevisiae deletion strains, locus YLL001W, strain dnm1, stronger effect = lower value): 0.965
- normalized growth (S. cerevisiae deletion strains, locus YLL026W, stronger effect = lower value): 1.01
- normalized growth (S. cerevisiae deletion strains, locus YLL041C, strain sdh2, stronger effect = lower value): 1
- normalized growth (S. cerevisiae deletion strains, locus YLR027C, strain aat2, stronger effect = lower value): 0.974
- normalized growth (S. cerevisiae deletion strains, locus YLR039C, strain RIC1, stronger effect = lower value): 0.626 (active)
- normalized growth (S. cerevisiae deletion strains, locus YLR058C, strain SHM2, stronger effect = lower value): 0.377 (active)
- normalized growth (S. cerevisiae deletion strains, locus YLR102C, strain apc9, stronger effect = lower value): 1
- normalized growth (S. cerevisiae deletion strains, locus YLR221C, strain rsa3, stronger effect = lower value): 0.981
- normalized growth (S. cerevisiae deletion strains, locus YLR258W, strain gsy2, stronger effect = lower value): 0.988
- normalized growth (S. cerevisiae deletion strains, locus YLR262C, strain YPT6 (second series), stronger effect = lower value): 0.889
- normalized growth (S. cerevisiae deletion strains, locus YLR262C, strain YPT6, stronger effect = lower value): 0.758
- normalized growth (S. cerevisiae deletion strains, locus YLR268W, strain sec22, stronger effect = lower value): 0.898
- normalized growth (S. cerevisiae deletion strains, locus YLR320W, strain mms22, stronger effect = lower value): 0.941
- normalized growth (S. cerevisiae deletion strains, locus YLR330W, strain CHS5, stronger effect = lower value): 0.93
- normalized growth (S. cerevisiae deletion strains, locus YLR342W, strain FKS1 (second series), stronger effect = lower value): 0.648 (active)
- normalized growth (S. cerevisiae deletion strains, locus YLR342W, strain FKS1, stronger effect = lower value): 0.954
- normalized growth (S. cerevisiae deletion strains, locus YLR357W, strain rsc2, stronger effect = lower value): 0.753 (active)
- normalized growth (S. cerevisiae deletion strains, locus YLR370C, strain arc18, stronger effect = lower value): 0.911
- normalized growth (S. cerevisiae deletion strains, locus YLR371W, strain rom2, stronger effect = lower value): 0.885 (active)
- normalized growth (S. cerevisiae deletion strains, locus YLR384C, strain iki3, stronger effect = lower value): 1
- normalized growth (S. cerevisiae deletion strains, locus YLR418C, strain cdc73, stronger effect = lower value): 0.797 (active)
- normalized growth (S. cerevisiae deletion strains, locus YML016C, strain PPZ1, stronger effect = lower value): 0.853 (active)
- normalized growth (S. cerevisiae deletion strains, locus YML032C, strain rad52, stronger effect = lower value): 0.905 (active)
- normalized growth (S. cerevisiae deletion strains, locus YML120C, strain ndi1, stronger effect = lower value): 0.747 (active)
- normalized growth (S. cerevisiae deletion strains, locus YML124C, strain tub3, stronger effect = lower value): 0.99
- normalized growth (S. cerevisiae deletion strains, locus YMR058W, strain fet3, stronger effect = lower value): 0.761 (active)
- normalized growth (S. cerevisiae deletion strains, locus YMR078C, strain ctf18, stronger effect = lower value): 0.994
- normalized growth (S. cerevisiae deletion strains, locus YMR125W, strain sto1, stronger effect = lower value): 1.06
- normalized growth (S. cerevisiae deletion strains, locus YMR129W, stronger effect = lower value): 1.03
- normalized growth (S. cerevisiae deletion strains, locus YMR205C, strain PFK2, stronger effect = lower value): 0.961
- normalized growth (S. cerevisiae deletion strains, locus YMR223W, strain ubp8, stronger effect = lower value): 0.94
- normalized growth (S. cerevisiae deletion strains, locus YMR231W, strain pep5, stronger effect = lower value): 0.821 (active)
- normalized growth (S. cerevisiae deletion strains, locus YMR307W, strain GAS1, stronger effect = lower value): 0.638
- normalized growth (S. cerevisiae deletion strains, locus YNL067W, strain RPL9B, stronger effect = lower value): 0.841 (active)
- normalized growth (S. cerevisiae deletion strains, locus YNL071W, strain lat1, stronger effect = lower value): 1.01
- normalized growth (S. cerevisiae deletion strains, locus YNL153C, strain GIM3, stronger effect = lower value): 0.582 (active)
- normalized growth (S. cerevisiae deletion strains, locus YNL209W, strain ssb2, stronger effect = lower value): 0.804 (active)
- normalized growth (S. cerevisiae deletion strains, locus YNL233W, strain BNI4, stronger effect = lower value): 0.876
- normalized growth (S. cerevisiae deletion strains, locus YNL248C, strain rpa49, stronger effect = lower value): 0.935
- normalized growth (S. cerevisiae deletion strains, locus YNL250W, strain rad50, stronger effect = lower value): 0.998
- normalized growth (S. cerevisiae deletion strains, locus YNL271C, strain bni1, stronger effect = lower value): 0.986
- normalized growth (S. cerevisiae deletion strains, locus YNL298W, strain CLA4, stronger effect = lower value): 0.974
- normalized growth (S. cerevisiae deletion strains, locus YNL307C, strain MCK1, stronger effect = lower value): 0.986
- normalized growth (S. cerevisiae deletion strains, locus YNL322C, strain KRE1 (second series), stronger effect = lower value): 1.01
- normalized growth (S. cerevisiae deletion strains, locus YNR049C, strain mso1, stronger effect = lower value): 1.01
- normalized growth (S. cerevisiae deletion strains, locus YNR052C, strain pop2, stronger effect = lower value): 0.695 (active)
- normalized growth (S. cerevisiae deletion strains, locus YOL012C, strain htz1): 0.414
- normalized growth (S. cerevisiae deletion strains, locus YOL147C, strain pex11, stronger effect = lower value): 0.865 (active)
- normalized growth (S. cerevisiae deletion strains, locus YOR001W, strain rrp6, stronger effect = lower value): 0.949
- normalized growth (S. cerevisiae deletion strains, locus YOR061W, strain CKA2, stronger effect = lower value): 0.87 (active)
- normalized growth (S. cerevisiae deletion strains, locus YOR069W, strain VPS5, stronger effect = lower value): 0.926 (active)
- normalized growth (S. cerevisiae deletion strains, locus YOR070C, strain gyp1, stronger effect = lower value): 0.978
- normalized growth (S. cerevisiae deletion strains, locus YOR080W, strain dia2, stronger effect = lower value): 0.975
- normalized growth (S. cerevisiae deletion strains, locus YOR083W, strain WHI5, stronger effect = lower value): 0.903
- normalized growth (S. cerevisiae deletion strains, locus YOR106W, strain vam3, stronger effect = lower value): 0.686 (active)
- normalized growth (S. cerevisiae deletion strains, locus YOR136W, strain idh2, stronger effect = lower value): 0.987
- normalized growth (S. cerevisiae deletion strains, locus YOR144C, strain elg1, stronger effect = lower value): 0.915 (active)
- normalized growth (S. cerevisiae deletion strains, locus YOR184W, strain ser1, stronger effect = lower value): 0.88
- normalized growth (S. cerevisiae deletion strains, locus YOR265W, strain rbl2, stronger effect = lower value): 1
- normalized growth (S. cerevisiae deletion strains, locus YOR270C, strain vph1, stronger effect = lower value): 0.572 (active)
- normalized growth (S. cerevisiae deletion strains, locus YOR290C, strain snf2, stronger effect = lower value): 0.344 (active)
- normalized growth (S. cerevisiae deletion strains, locus YOR316C, strain cot1, stronger effect = lower value): 1
- normalized growth (S. cerevisiae deletion strains, locus YPL051W, strain arl3, stronger effect = lower value): 0.817 (active)
- normalized growth (S. cerevisiae deletion strains, locus YPL055C, strain LGE1, stronger effect = lower value): 0.783
- normalized growth (S. cerevisiae deletion strains, locus YPL078C, strain atp4, stronger effect = lower value): 0.856 (active)
- normalized growth (S. cerevisiae deletion strains, locus YPL106C, strain sse1, stronger effect = lower value): 0.91
- normalized growth (S. cerevisiae deletion strains, locus YPL240C, strain hsp82, stronger effect = lower value): 0.988
- normalized growth (S. cerevisiae deletion strains, locus YPL241C, strain CIN2, stronger effect = lower value): 0.948
- normalized growth (S. cerevisiae deletion strains, locus YPR119W, strain clb2, stronger effect = lower value): 1.02
- normalized growth (S. cerevisiae deletion strains, locus YPR141C, strain kar3, stronger effect = lower value): 1
- normalized growth (S. cerevisiae deletion strains, locus YPR163C, strain tif3, stronger effect = lower value): 0.998
- normalized growth (S. cerevisiae deletion strains, locus YPR167C, strain met16, stronger effect = lower value): 1.01
- normalized growth (S. cerevisiae deletion strains, strain wtn01, stronger effect = lower value): 0.934
- normalized growth (S. cerevisiae strains, strain wild type, stronger effect = lower value): 0.78 (active)
